From PubChem BioAssay (NCATS)
Records with an inconclusive call do not appear. Activity calls are given as the source filed them. Unless noted, the call rests on the fitted dose curve.

Assays:
[1] = qHTS for Inhibitors of the Functional Ribonucleoprotein Complex (vRNP) of Lassa (LASV) Arenavirus: LASV Primary Screen - GLuc reporter signal (AID 1347082; calls by dose curve; tested in HEK293 reporter line; further: nearly all actives have a fitted effect of over 60% in size); conditions: LASV minigenome vRNP, Gaussia luciferase reporter; series mostly up to 57.5 µM
[2] = qHTS for Inhibitors of the Functional Ribonucleoprotein Complex (vRNP) of Lassa (LASV) Arenavirus: Viability assay - alamar blue signal for LASV Primary Screen (AID 1347083; calls by dose curve; tested in HEK293 reporter line; further: nearly all actives have a fitted effect of over 80% in size); conditions: cell viability, alamar blue fluorescence (LASV minigenome counter-screen); series mostly up to 57.5 µM
[3] = qHTS for Inhibitors of the Functional Ribonucleoprotein Complex (vRNP) of Lymphocytic Choriomeningitis Arenaviruses (LCMV): Viability assay - alamar blue signal for LCMV Primary Screen (AID 1347085; calls by dose curve; tested in HEK293 reporter line; further: nearly all actives have a fitted effect of over 80% in size); conditions: alamar blue viability counter-screen, LCMV vRNP screen cells; series mostly up to 57.5 µM
[4] = target: Nucleoprotein (Lymphocytic choriomeningitis virus (strain Armstrong)) (UniProt P09992); assay: qHTS for Inhibitors of the Functional Ribonucleoprotein Complex (vRNP) of Lymphocytic Choriomeningitis Arenaviruses (LCMV): LCMV Primary Screen - GLuc reporter signal (AID 1347086); conditions: LCMV minigenome vRNP cell assay, Gaussia luciferase reporter; series mostly up to 57.5 µM; further: nearly all actives have a fitted effect of over 70% in size
Chain of Nucleoprotein (Lymphocytic choriomeningitis virus (strain Armstrong)) (P09992 whole entry, looked up): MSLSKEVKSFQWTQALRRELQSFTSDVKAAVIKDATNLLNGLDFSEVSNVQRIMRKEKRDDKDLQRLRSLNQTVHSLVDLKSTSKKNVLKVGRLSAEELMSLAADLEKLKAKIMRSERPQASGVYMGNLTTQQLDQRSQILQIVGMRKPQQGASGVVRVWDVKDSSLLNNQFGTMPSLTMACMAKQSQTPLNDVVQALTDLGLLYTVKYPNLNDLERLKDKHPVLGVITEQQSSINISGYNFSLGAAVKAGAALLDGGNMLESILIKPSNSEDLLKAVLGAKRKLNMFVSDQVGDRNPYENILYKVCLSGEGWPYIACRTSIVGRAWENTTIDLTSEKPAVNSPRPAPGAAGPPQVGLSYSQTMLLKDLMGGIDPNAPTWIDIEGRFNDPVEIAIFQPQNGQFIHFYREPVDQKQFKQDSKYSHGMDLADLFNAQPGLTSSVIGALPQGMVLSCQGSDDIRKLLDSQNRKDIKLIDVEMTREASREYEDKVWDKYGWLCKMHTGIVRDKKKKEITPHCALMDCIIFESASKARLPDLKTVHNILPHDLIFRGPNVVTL
On the % scale 0 is the no-effect control and ±100 the full control effect.

C=C(CC[C@@H](O)C(C)(C)O)[C@H]1CC[C@]2(C)[C@@H]1CCC1[C@@]3(C)CC[C@H](O)C(C)(C)C3CC[C@]12C (some centres not stated)
inactive: Potency [1] | Potency [2] | Potency [3] | Potency [4]

O=C(/C=C/c1ccc(O)cc1)OC[C@H]1O[C@@H](Oc2c(-c3ccc(O)cc3)oc3cc(O)cc(O)c3c2=O)[C@H](O)[C@@H](O)[C@@H]1O
inactive: Potency [1] | Potency [2] | Potency [3] | Potency [4]

CSC(=S)NCc1c[nH]c2ccccc12
inactive: Potency [1] | Potency [2] | Potency [3] | Potency [4]

C=CC(C)(CCC=C(C)C)OC(=O)c1ccccc1 (configuration not stated)
inactive: Potency [1] | Potency [2] | Potency [3] | Potency [4]

CC[C@H](C)/C=C(C)/C=C/C(=O)Cc1cc(O)c(C)c(O)c1C=O
inactive: Potency [1] | Potency [2] | Potency [3] | Potency [4]

CC1(C)O[C@@H]2C[C@@H]3[C@H]4C[C@@H](F)C5=CC(=O)C=C[C@]5(C)[C@@]4(F)[C@@H](O)C[C@]3(C)[C@]2(C(=O)CO)O1
inactive: Potency [1] | Potency [2] | Potency [3] | Potency [4]

CC1=CC2OC3CC4OC(=O)C=CC=CC(=O)OCCC(C)C(O)C(=O)OCC2(CC1O)C4(C)C31CO1 (configuration not stated)
inactive: Potency [1] | Potency [2] | Potency [3] | Potency [4]

COc1cc2ccc(=O)oc2c(O)c1O
inactive: Potency [1] | Potency [2] | Potency [3] | Potency [4]

COc1c2ccoc2c(OC[C@@H](O)C(C)(C)O)c2oc(=O)ccc12
inactive: Potency [1] | Potency [2] | Potency [3] | Potency [4]

CC(C)(O)CC[C@@H](O)[C@](C)(O)C1CC[C@@]2(O)C3=CC(=O)[C@]4(O)C[C@@H](O)[C@@H](O)C[C@]4(C)C3CC[C@]12C (some centres not stated)
inactive: Potency [1] | Potency [2] | Potency [3] | Potency [4]

C#CCCC/C(=C\C(=O)N(C)[C@H](C(=O)N(C)[C@H](C(=O)N(C)[C@H](C(=O)N(C)[C@H](C(N)=O)C(C)C)C(C)C)C(C)C)C(C)C)OC
inactive: Potency [1] | Potency [2] | Potency [3] | Potency [4]

CCCCCc1cccc(=O)o1
inactive: Potency [1] | Potency [2] | Potency [3] | Potency [4]

C[C@@H]1O[C@@H](OC2C(O)C(OCCc3ccc(O)c(O)c3)OC(CO)C2OC(=O)/C=C/c2ccc(O)c(O)c2)[C@H](O)[C@H](O)[C@H]1O (some centres not stated)
inactive: Potency [1] | Potency [2] | Potency [3] | Potency [4]

CN1C(=O)[C@@H]2C[C@@]3([C@@]45C[C@H]6C(=O)N(C)[C@@H](Cc7ccccc7)C(=O)N6[C@@H]4Nc4ccccc45)c4ccccc4N[C@H]3N2C(=O)[C@@H]1Cc1ccccc1
inactive: Potency [1] | Potency [2] | Potency [3] | Potency [4]

COc1ccc(C(C)=O)cc1
inactive: Potency [1] | Potency [2] | Potency [3] | Potency [4]

CC/C=C\CC/C=C/CO
inactive: Potency [1] | Potency [2] | Potency [3] | Potency [4]

CC(=O)O[C@@H]1[C@H](OC(=O)CC(C)C)c2c(ccc3ccc(=O)oc23)OC1(C)C
inactive: Potency [1] | Potency [2] | Potency [3] | Potency [4]

Cc1cc2c(c(C)c1CCO)C(=O)[C@H](C)C2
inactive: Potency [1] | Potency [2] | Potency [3] | Potency [4]

C=CC(C)(CCC=C(C)C)OC(=O)C(C)C (configuration not stated)
inactive: Potency [1] | Potency [2] | Potency [3] | Potency [4]

CCCCCCCCC1OC1CCCCCCCC(=O)O (configuration not stated)
inactive: Potency [1] | Potency [2] | Potency [3] | Potency [4]

Cn1c(=O)c2[nH]c(=O)[nH]c2n(C)c1=O
inactive: Potency [1] | Potency [2] | Potency [3] | Potency [4]

C[C@]12CC[C@H](O)CC1=CCC1C2CC[C@@]2(C)C1C[C@@H](O)[C@@H]2O (some centres not stated)
inactive: Potency [1] | Potency [2] | Potency [3] | Potency [4]

CC(=O)c1ccccc1O
inactive: Potency [1] | Potency [2] | Potency [3] | Potency [4]

CCCCC/C=C\C[C@@H]1O[C@H]1C(O)/C=C\C/C=C\CCCC(=O)O (some centres not stated)
inactive: activity change, negative = inhibition [1] 2.65% [at 0.757 µM] | activity change, negative = reduced viability [2] 5.76% [at 0.757 µM] | activity change, negative = lower viability [3] 11% [at 0.757 µM] | activity change, negative = inhibition [4] 17.5% [at 0.757 µM]

C=CC(C)(CCC=C(C)C)OC(=O)CC (configuration not stated)
inactive: Potency [1] | Potency [2] | Potency [3] | Potency [4]

C/C=C(\C)C(=O)O[C@H]1C[C@@]2(C)CCC(C(C)C)C2(O)CC[C@@]1(C)O (some centres not stated)
inactive: Potency [1] | Potency [2] | Potency [3] | Potency [4]

COC(=O)/C=C\C(=O)O
inactive: Potency [1] | Potency [2] | Potency [3] | Potency [4]

CCCC(=O)OC/C=C(\C)CCC=C(C)C
inactive: Potency [1] | Potency [2] | Potency [3] | Potency [4]

CC(C)=CCCC(C)CC=O (configuration not stated)
inactive: Potency [1] | Potency [2] | Potency [3] | Potency [4]

C=C1C(O)C[C@H]2C(=C)CCC3[C@H](OC(=O)[C@]3(O)CO)[C@@H]12 (some centres not stated)
inactive: Potency [1] | Potency [2] | Potency [3] | Potency [4]

O=C/C=C/c1ccc(O)cc1
inactive: Potency [1] | Potency [2] | Potency [3] | Potency [4]

C[C@]12CCC3=C4CCC(=O)C=C4CC[C@@H]3[C@H]1CC[C@@]2(O)CC#N
inactive: Potency [1] | Potency [2] | Potency [3] | Potency [4]

C=C1[C@H]2CC[C@@H]3[C@H]2C(C)(C)CCC[C@]13C
inactive: Potency [1] | Potency [2] | Potency [3] | Potency [4]
